The source of these data is PubChem BioAssay AID504329 (Southern Research Specialized Biocontainment Screening …, 2011).

The whole screen tested about 340,000 compounds, of which about 1,000 (0.29%) were called active. No stated cut-off is given here; in the data, inconclusive means inhibition above about 27% without an active follow-up result; inactive means below that. These entries were drawn from the full list. Results with a measured potency or affinity are listed apart.

The experiment can be described thus: NS1A inhibition, H1N1 influenza, cell based functional assay (AID 504329). To be noted: percent inhibition, at 12.5 µM, hits give high values.
Turning to `C=CC(C)(C)c1c(O)c(CC=C(C)C)c(O)c2c(=O)c3ccc(O)c(O)c3oc12`, the inhibition is 4.4% (inactive).
Under `O=C(Cc1cccc(C(F)(F)F)c1)OCC(=O)N1CCN(S(=O)(=O)c2ccc(Cl)cc2)CC1` stands -3.3% (inactive); under `CCOc1ccc(NC(=O)C2CCCN2C(=O)NC2CCCCC2)cc1` (centres undefined), 3.03% (inactive).
The same measure for `Cc1ccc2cc(CCNC(=O)C3CCCC3)c(=O)[nH]c2c1`: 9.32% (inactive).
Under `CCC(C)(C)NC(=O)C(c1ccc(OC)cc1)N(C(=O)CCC(=O)Nc1cc(C)on1)c1ccc2c(c1)OCCO2` (centres undefined) stands -4.61% (inactive); under `CNC(=O)c1[nH]cnc1C(=O)Nc1cccc(C)c1`, -8.44% (inactive); under `COc1ccc(OCC(=O)Nc2ccc3c(c2)nc(CCn2ccccc2=O)n3C)cc1`, 5.24% (inactive).
With `CN1CCN(C(=O)c2ccc3nc(-c4ccccc4)c(-c4ccccc4)nc3c2)CC1`, the inhibition was -4.76% (inactive).
Under `Oc1cc(-c2ccc(N3CCCCC3)nc2)cc2cccnc12` stands -0.13% (inactive); under `O=C(c1ccc(-c2ccccc2)cc1)N1CCN(c2ncccn2)CC1`, 20.6% (inactive).
The same measure for `CC(C)(C)c1ccc(C(=O)N2CCNCC2)cc1`: -7.49% (inactive); for `CN1CCN(C(=O)c2ccc3ccccc3c2)CC1`: -18.4% (inactive); for `Cc1cc(N2CCN(C)CC2)nc(-c2ccccc2O)n1`: 8.33% (inactive).
For the compound `Cc1[nH]c2ccccc2c1C(=O)C(=O)N1CC(C)OC(C)C1` (centres undefined), the inhibition was -0.55% (inactive).
Under `COc1ccc(NC(=O)CN(C)C(=O)C2CSC3(C)CCC(=O)N23)cc1` (centres undefined) stands -5.66% (inactive); under `O=C(CCNC(=O)N1CC(=O)Nc2ccccc21)Nc1ccc(Cl)cc1`, -4.42% (inactive).
As for `Cc1cc(C(=O)NN)c2cc(Br)ccc2n1`, the inhibition was -10.8% (inactive).
Under `O=C(c1ccc(F)cc1F)N1CCC(N2CCC(C(=O)N3CCOCC3)CC2)CC1` stands 4.56% (inactive).
As for `CCOC(=O)C(=O)Nc1ccccc1C(=O)NCc1ccccc1`, the inhibition is -18.5% (inactive).
Take `CC(C)Cn1cnc2c(c1=N)C(c1ccccc1)C1=C(CC(C)(C)CC1=O)O2` (centres undefined): the inhibition is 0.81% (inactive).
The same measure for `COc1ccc(C2C(C(=O)c3ccccc3)N3c4ccccc4C=CC3C2[N+](=O)[O-])cc1` (centres undefined): -12.1% (inactive).
Regarding `O=C(c1ccco1)[C@@H]1[C@@H]2C(=O)N(c3ccc(F)cc3)C(=O)[C@@H]2[C@H]2C=Cc3ccccc3N21`, the inhibition is 0.66% (inactive).
In the case of `Cc1cc(C)cc(N2C(=O)CCN(Cc3ccccc3)C2=O)c1`, the inhibition is 0.48% (inactive).
Regarding `Cc1c(N=C/C=C2\N(C)c3ccccc3C2(C)C)c(=O)n(-c2ccccc2)n1C`, the inhibition was 1.39% (inactive).
On to `CC1=NN(c2ccccc2)C(=O)/C1=C/C=C/c1ccccc1`, for which the inhibition is 9.01% (inactive).
Under `CC1=NN(c2ccccc2)C(=O)/C1=C/c1ccc(Cl)cc1` stands 4.56% (inactive); under `CC1=NN(c2ccccc2)C(=O)/C1=C/C=C/C=C/N(C)C`, 22.1% (inactive).
The same measure for `CC1=NN(c2ccccc2)C(=O)/C1=C/c1cccs1`: 24.1% (inactive); for `CC1=NN(c2ccccc2)C(=O)/C1=C/c1cccc(C)c1`: -0.71% (inactive); for `CC1=NN(c2ccccc2)C(=O)/C1=C\C=C1\N(C)c2ccccc2C1(C)C`: 25.6% (inactive).
As for `CC1=NN(c2ccccc2)C(=O)/C1=C/N(C)C`, the inhibition is 12.1% (inactive).
Under `CC(=O)Nc1cc(C)c2nc(NC(C)=O)sc2c1` stands 8.68% (inactive); under `Cc1cc(C)c2nc(N3CCCC(C(=O)NC4CCCC4)C3)sc2c1` (centres undefined), 1.03% (inactive).
Consider `CN(CC(=O)Nc1c(Cl)cccc1Cl)C(=O)CCC1CCCC1`, for which the inhibition is -7.47% (inactive).
The same measure for `CCOc1ccc(OCCC(=O)OCC(=O)NCc2ccccc2)cc1`: 4.79% (inactive); for `Cc1nc2ccccc2c2oc(C(=O)N3CCc4ccccc4C3)cc12`: 14.6% (inactive); for `COc1ccccc1C(=O)NC(=O)COC(=O)c1ccc(Cl)cc1[N+](=O)[O-]`: 11.3% (inactive).
Under `O=C(N/N=C\C=C\c1ccc2c(c1)OCO2)C1COc2ccccc2O1` (centres undefined) stands -2.03% (inactive); under `O=C(O)c1ccc(N2C(=O)/C(=C/C=C/c3ccccc3)SC2=S)cc1`, -0.2% (inactive); under `CCOC(=O)CC1=NN(c2ccccc2)C(=O)/C1=C\c1ccc(OC)cc1OC`, 17.9% (inactive).
Under `O=C1NC(=O)N(c2ccccc2)C(=O)/C1=C/C=C/c1ccco1` stands -5.11% (inactive); under `COC(=O)CC1=NN(c2ccccc2)C(=O)/C1=C\c1ccc(OC)cc1`, 3.36% (inactive); under `O=C1CC(N2C(=O)/C(=C/C=C/c3ccccc3)SC2=S)C(=O)N1c1ccccc1` (centres undefined), 7.39% (inactive).
Turning to `CN1/C(=C\C=C2C(=O)NC(=S)NC2=O)C(C)(C)c2ccccc21`, the inhibition is 6.82% (inactive).
The same measure for `Cc1ccc(N2C(=O)NC(=O)/C(=C\C=C\c3ccco3)C2=O)cc1`: -8.27% (inactive); for `CN1/C(=C\C=C2C(=O)NC(=O)NC2=O)C(C)(C)c2ccccc21`: -3.94% (inactive).
Under `Cc1ccc(S(=O)(=O)CCC(=O)OC2CC(C)OC2=O)cc1` (centres undefined) stands -7.36% (inactive); under `C=CCOc1ccc(Br)cc1/C=C1\NC(=S)N(C(C)=O)C1=O`, 5.35% (inactive); under `O=C(O)CP(=O)(c1ccccc1)c1ccccc1`, -20.8% (inactive).
The same measure for `O=C(NC1CC1)C1CSC(c2cccnc2)=N1` (centres undefined): -5.68% (inactive).
Turning to `COC(=O)CNC(=O)CNC(=O)c1nn(-c2ccc(OC)c(Cl)c2)c(=O)c2ccccc12`, the inhibition was -9.13% (inactive).
Under `Cc1ccc(S(=O)(=O)c2nc(NCCN(C)C)sc2Cl)cc1` stands 3.06% (inactive); under `CCOC(=O)C1=C(C(=O)OCC)N(Cc2ccccc2)CCC1=O`, -3.47% (inactive).
As for `Cc1ccc(/C=N/NC(=O)C(C)NC(=O)c2ccccc2)cc1` (centres undefined), the inhibition is -0.33% (inactive).
Under `CCC(C)NC(=O)CSc1nc2ccccc2c(=O)n1-c1c(C)n(C)n(-c2ccccc2)c1=O` (centres undefined) stands -0.57% (inactive).
The same measure for `Fc1ccccc1CSc1nnc(-c2cnccn2)n1Cc1ccco1`: -1.61% (inactive); for `O=C(NCCc1ccccc1)c1cc(-c2ccccc2)c(N2CCOCC2)s1`: 1.49% (inactive); for `CCCNC(=O)c1cc(-c2ccccc2)c(N2CCCCC2)s1`: -16.7% (inactive).
For `CC(=O)n1cc(/C=N/NC(N)=S)c2ccccc21`, the inhibition was -5.48% (inactive).
The same measure for `Cn1cc(/C=N/NC(N)=S)c2ccccc21`: -12.5% (inactive).
Under `CNc1cccnc1C=NNC(N)=S` stands 17.7% (inactive); under `NC(=S)N/N=C\c1c2ccccc2cc2ccccc12`, 8.41% (inactive).
Under `NC(=S)N/N=C/c1c(O)ccc2ccccc12` stands -3.38% (inactive); under `Cc1[nH]c2ccccc2c1/C=N/NC(N)=S`, 5.2% (inactive).
`O=C(Nc1ccccc1)c1ccc(S(=O)(=O)NCc2cccnc2)cc1`: the inhibition was 10.4% (inactive).
The same measure for `CCn1c(SCC(=O)Nc2nc(-c3ccccc3)cs2)nc2c1c(=O)n(C)c(=O)n2C`: 4.76% (inactive).
The same measure for `Cc1ccccc1-c1n[nH]c(=S)n1/N=C/C=C/c1ccco1`: -17.6% (inactive); for `CNC(=O)Cn1nc(-c2ccc(C)c(S(=O)(=O)N(C)C)c2)c2ccccc2c1=O`: -13.6% (inactive).
The same measure for `CC(=O)N(C)C1=C(N2CCOCC2)C(=O)c2ccccc2C1=O`: 1.43% (inactive); for `CC(=O)N(C1=C(N2CCOCC2)C(=O)c2ccccc2C1=O)c1ccc(C(=O)O)cc1`: 0.48% (inactive); for `COc1ccccc1NC1=C(N2CCCCC2)C(=O)c2ccccc2C1=O`: -0.23% (inactive).
Regarding `O=C1C(Nc2ccccc2)=C(N2CCCCC2)C(=O)c2ccccc21`, the inhibition was 15.3% (inactive).
The same measure for `O=C(Nc1ccc(OC(F)F)cc1)c1cc(S(=O)(=O)N2CCOCC2)ccc1F`: -7.89% (inactive); for `COCc1c(C(=O)OCC(=O)N(C)C2CCS(=O)(=O)C2)oc2ccccc12` (centres undefined): -9.04% (inactive); for `Cc1ccccc1NC(NC(=O)c1cccnc1)C(Cl)(Cl)Cl` (centres undefined): -5.69% (inactive).
Under `Cc1ccc(S(=O)(=O)Nc2ccc(N=Nc3ccc(O)cc3)cc2)cc1` stands 4.71% (inactive); under `Cc1ccc(S(=O)(=O)/N=C2\C=C(NS(=O)(=O)c3ccccc3)C(=O)c3ccccc32)cc1`, 8.43% (inactive); under `COCCC(=O)N1CCC(Oc2ccc(C(=O)NC3CCOC(C)(C)C3)cc2)CC1` (centres undefined), 5.89% (inactive).
Under `O=C1C(=O)c2ccccc2-c2ccccc21` stands 5.48% (inactive); under `O=C1C(=O)c2ccc(-c3ccccc3)cc2-c2ccccc21`, -3.6% (inactive); under `CC1CCN(CCCNC(=O)c2cc3c(s2)-c2ccccc2OC3)CC1`, -6.94% (inactive).
Regarding `Cc1c(Cl)cccc1NC(=O)CC1Oc2ccccc2NC1=O` (centres undefined), the inhibition was -22.6% (inactive).
The same measure for `COc1cc(/C=N/NC(=S)Nc2cccnc2)cc(OC)c1OC`: -1.86% (inactive); for `Fc1ccc(/C=N/NC(=S)Nc2cccnc2)cc1`: -6.6% (inactive).
As for `S=C(N/N=C/c1ccc2ncccc2c1)Nc1cccnc1`, the inhibition was -1.92% (inactive).
The same measure for `Oc1ccc(/C=N/NC(=S)Nc2cccnc2)cc1O`: -4.43% (inactive).
For `CN(C)S(=O)(=O)c1cccc(NC(=S)N/N=C/c2cc(Br)ccc2O)c1`, the inhibition was -4.31% (inactive).
The same measure for `COc1cccc(/C=N/NC(=S)Nc2cccc(S(=O)(=O)N(C)C)c2)c1`: -0.6% (inactive); for `Fc1ccc(/C=N/NC(=S)Nc2cccnc2)cc1F`: 5.25% (inactive); for `Fc1cccc(F)c1/C=N/NC(=S)Nc1cccnc1`: 4.25% (inactive).
The same measure for `O=S(=O)(c1ccccc1)N1CCN(C2CCCCCCC2)CC1`: -3.77% (inactive); for `CCCn1c(=O)c(C(=O)NCc2ccc3c(c2)OCO3)c(O)c2ccccc21`: -2.14% (inactive); for `COc1ccc2oc(C(=O)OCC(=O)N3CC(C)CC(C)C3)c(C)c2c1` (centres undefined): -0.35% (inactive).
Take `CSCCC(NC(=O)c1ccccc1)C(=O)NC1CCCC1` (centres undefined): the inhibition is 1.8% (inactive).
